Inconclusive results are not listed. Activity calls are given as the source filed them. Calls come from the whole dose curve.
Experiments:
[1] = Primary qHTS for inhibitors of SARS-S pseudo-typed particle cell entry (AID 1479145); conditions: outcome: dose series up to 57.1 µM unless noted; note: nearly all actives have a fitted effect of over 45% in size; for activity change, negative = inhibition: series mostly up to about 57 µM
[2] = Primary qHTS for Huh7 cytotoxicity: counterscreen for inhibitors of MERS-S pseudotyped particle cell entry (AID 1479147); conditions: outcome: dose series up to 57.1 µM unless noted
[3] = Primary qHTS for inhibitors of MERS-S pseudo-typed particle cell entry (AID 1479149); conditions: outcome: dose series up to 57.1 µM unless noted; note: nearly all actives have a fitted effect of over 60% in size; for activity change, negative = inhibition: series mostly up to about 57 µM
[4] = Primary qHTS for Vero E6 cytotoxicity: counterscreen for inhibitors of SARS-S pseudo-typed particle cell entry (AID 1479150); conditions: outcome: dose series up to 57.1 µM unless noted
[5] = Cytotoxicity counterscreen for inhibitors of SARS-CoV-2 cell entry (AID 1645845); conditions: outcome: dose series up to 57.1 µM unless noted; note: nearly all actives have a fitted effect of over 50% in size; for activity change, negative = cytotoxicity: series mostly up to about 57 µM
In short: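 Expi293F/hACE2 cells seeded overnight; cpd pin-transferred in DMSO, 1 h preincubation, + media, 48 h 37 C 5% CO2; ATPLite 1step luminescence; normalized to cells and no cells.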

[6] = Confirmatory qHTS for VERO E6 Cytotoxicity Assay: Counterscreen for SARS-CoV-2 CPE Assay (AID 1508605); note: series mostly up to about 20 µM; nearly all actives have a fitted effect of over 60% in size
% is set by controls: 0 for no effect and ±100 for the full control effect.

N[C@@H]1CCCCN(c2c(F)cc3c(=O)c(C(=O)O)cn(C4CC4)c3c2Cl)C1
inactive: Potency [1] | Potency [2] | Potency [3] | Potency [4]

CC(C)[C@@H](C)/C=C/[C@@H](C)[C@H]1CC[C@H]2/C(=C/C=C3\C[C@@H](O)CC[C@@H]3C)CCC[C@]12C
inactive: Potency [1] | Potency [2] | Potency [3] | Potency [4] | Potency [5]

CC(C)(C)c1ccc(CN2CCN(C(c3ccccc3)c3ccc(Cl)cc3)CC2)cc1 (centres undefined)
inactive: Potency [1] | Potency [2] | Potency [3] | Potency [4] | Potency [6]

CC1=C(C(=O)OCCN(Cc2ccccc2)c2ccccc2)C(c2cccc([N+](=O)[O-])c2)C(P2(=O)OCC(C)(C)CO2)=C(C)N1 (centres undefined)
inactive: Potency [1] | Potency [2] | Potency [3] | Potency [4] | Potency [5]

CCC1(C)OC(=O)N(C)C1=O (centres undefined)
inactive: Potency [1] | Potency [2] | Potency [3] | Potency [4] | Potency [5]

CN(C)CC(=O)O
inactive: Potency [1] | Potency [2] | Potency [3] | Potency [4] | Potency [5]

COc1ccc(NC(=O)c2ccc(C(=N)N(C)C)cc2)c(C(=O)Nc2ccc(Cl)cn2)c1
inactive: Potency [1] | Potency [2] | Potency [3] | Potency [4] | Potency [5]

Cc1ncc([N+](=O)[O-])n1CCOC(=O)c1ccccc1
inactive: Potency [1] | Potency [2] | Potency [3] | Potency [4] | Potency [5]

FC(F)OC(Cl)C(F)(F)F (centres undefined)
inactive: Potency [1] | Potency [2] | Potency [3] | Potency [4] | Potency [5]

CC(=O)O[C@]1(C(C)=O)CC[C@H]2[C@@H]3C[C@H](C)C4=CC(=O)C=C[C@]4(C)[C@@]3(F)[C@@H](O)C[C@@]21C
inactive: Potency [1] | Potency [2] | Potency [3] | Potency [4] | Potency [5]

CCN1CCCC1CNC(=O)c1cc(S(=O)(=O)CC)ccc1OC (centres undefined)
inactive: Potency [1] | Potency [2] | Potency [3] | Potency [4] | Potency [5]

CC(Oc1ccccc1)C(=O)N[C@@H]1C(=O)N2[C@@H]1SC(C)(C)[C@@H]2C(=O)O (some centres undefined)
inactive: Potency [1] | Potency [2] | Potency [3] | Potency [4] | Potency [5]

CC(C)(C)NC(=O)[C@@H]1C[C@@H]2CCCC[C@H]2CN1C[C@@H](O)[C@H](Cc1ccccc1)NC(=O)[C@H](CC(N)=O)NC(=O)c1ccc2ccccc2n1
inactive: Potency [1] | Potency [2] | Potency [3] | Potency [4] | Potency [5]

CN(CCCCCCCCCCN(C)C(=O)Oc1cccc([N+](C)(C)C)c1)C(=O)Oc1cccc([N+](C)(C)C)c1
inactive: Potency [1] | Potency [2] | Potency [3] | Potency [4] | Potency [5]

Nc1nc2c(c(=O)[nH]1)N(C=O)C(CNc1ccc(C(=O)N[C@@H](CCC(=O)O)C(=O)O)cc1)CN2 (some centres undefined)
inactive: activity change, negative = inhibition [1] -33% [at 0.573 µM] | activity change, negative = cytotoxicity [2] 2.64% [at 0.573 µM] | outcome [3] inactive [at 0.573 µM] | activity change, negative = cytotoxicity [4] 2.47% [at 0.573 µM] | outcome [5] inactive [at 0.702 µM]

CC(C)CCC[C@@H](C)[C@H]1CC[C@H]2[C@@H]3CC[C@H]4C[C@@H](O)CC[C@]4(C)[C@@H]3CC[C@]12C
inactive: Potency [1] | Potency [2] | Potency [3] | Potency [4] | Potency [5]

CCOC(=O)COc1ccc2c(C)c(CCN(CC)CC)c(=O)oc2c1
inactive: Potency [1] | Potency [2] | Potency [3] | Potency [4] | Potency [5]

CC1(C)[C@@H]2CC[C@@]1(C)[C@H](OC(=O)CSC#N)C2
inactive: Potency [1] | Potency [2] | Potency [3] | Potency [4] | Potency [5]

CN(C)CC(c1ccc(O)cc1)C1(O)CCCCC1 (centres undefined)
inactive: Potency [1] | Potency [2] | Potency [3] | Potency [4] | Potency [5]

CC(C)(C)c1ccc2c(S(=O)(=O)O)c(C(C)(C)C)ccc2c1
inactive: Potency [1] | Potency [2] | Potency [3] | Potency [4] | Potency [5]

C[C@H]1O[C@]2(CS1)CN1CCC2CC1
inactive: Potency [1] | Potency [2] | Potency [3] | Potency [4] | Potency [5]

CCCC(=O)Nc1ncnc2c1ncn2C1O[C@@H]2COP(=O)(O)O[C@H]2[C@H]1OC(=O)CCC (some centres undefined)
inactive: Potency [1] | Potency [2] | Potency [3] | Potency [4] | Potency [5]

CC[C@H]1OC(=O)C[C@@H](OC(C)=O)[C@H](C)[C@@H](O[C@@H]2O[C@H](C)[C@@H](O[C@H]3C[C@@](C)(O)[C@@H](OC(=O)CC(C)C)[C@H](C)O3)[C@H](N(C)C)[C@H]2O)[C@@H](CC=O)C[C@@H](C)C(=O)/C=C/C(C)=C/[C@@H]1CO[C@@H]1O[C@H](C)[C@@H](O)[C@@H](OC)[C@H]1OC
inactive: Potency [1] | Potency [2] | Potency [3] | Potency [4] | Potency [5]

COc1ccc(/C=C/C(=O)OCCC(C)C)cc1
inactive: Potency [1] | Potency [2] | Potency [3] | Potency [4] | Potency [5]

CCCCCCCCCCCCCCCC(=O)OC1CCCn2c1nc(C)c(CCN1CCC(c3noc4cc(F)ccc34)CC1)c2=O (centres undefined)
inactive: Potency [1] | Potency [2] | Potency [3] | Potency [4] | Potency [5]

From PubChem BioAssay (NCATS)
